The full list was thinned out, with the strongest signals kept by preference.
What was measured:
Experiment in all cases: glycan array binding signal (z-score within array); higher = stronger binding
Conditions in all cases: glycan notation: IUPAC condensed, linker removed
[1] = biological target: Fuc(a1-2)Gal(b1-3)GlcNAc(b1-2)Man(a1-3)[Fuc(a1-2)Gal(b1-3)GlcNAc(b1-2)Man(a1-6)]Man(b1-4)GlcNAc(b1-4)[Fuc(a1-6)]GlcNAc
Summary of the method: (§1)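 Glycan array binding is given as a within-array Z-score, which can be read as non-binding when negative. The arrays, 3228 of them, came from the Consortium for Functional Glycomics database and were retained only where the protein sequence was available. Z-scores were averaged across arrays of the same protein sequence at different concentrations or buffers and across linkers.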

[2] = biological target: Fuc(a1-2)Gal(b1-4)GlcNAc(b1-3)Gal(b1-4)GlcNAc(b1-2)Man(a1-3)[Fuc(a1-2)Gal(b1-4)GlcNAc(b1-3)Gal(b1-4)GlcNAc(b1-2)Man(a1-6)]Man(b1-4)GlcNAc(b1-4)GlcNAc
Summary of the method: as §1

[3] = biological target: Fuc(a1-2)Gal(b1-4)GlcNAc(b1-3)GalNAc
Summary of the method: as §1

[4] = biological target: Fuc(a1-2)Gal(b1-4)[Fuc(a1-3)]GlcNAc(b1-2)[Fuc(a1-2)Gal(b1-4)[Fuc(a1-3)]GlcNAc(b1-4)]Man(a1-3)[Fuc(a1-2)Gal(b1-4)[Fuc(a1-3)]GlcNAc(b1-2)Man(a1-6)]Man(b1-4)GlcNAc(b1-4)GlcNAc
Summary of the method: as §1

[5] = biological target: Fuc(a1-2)Gal(b1-4)[Fuc(a1-3)]GlcNAc(b1-3)Gal(b1-4)[Fuc(a1-3)]GlcNAc(b1-3)Gal(b1-4)[Fuc(a1-3)]GlcNAc
Summary of the method: as §1

[6] = biological target: Fuc(a1-2)Gal6S(b1-4)Glc6S
Summary of the method: as §1

[7] = biological target: Fuc(a1-2)[Gal(a1-3)]Gal(b1-4)GlcNAc(b1-2)Man(a1-3)[Fuc(a1-2)[Gal(a1-3)]Gal(b1-4)GlcNAc(b1-2)Man(a1-6)]Man(b1-4)GlcNAc(b1-4)[Fuc(a1-6)]GlcNAc
Summary of the method: as §1

[8] = biological target: Gal(a1-3)Gal(b1-4)GlcNAc(b1-2)Man
Summary of the method: as §1

[9] = biological target: Gal(b1-3)GalNAc(a1-3)[Fuc(a1-2)]Gal(b1-4)GlcNAc
Summary of the method: as §1

[10] = biological target: Gal(b1-3)GalNAc(b1-3)Gal
Summary of the method: as §1

[11] = biological target: Gal(b1-3)GlcNAc
Summary of the method: as §1

[12] = biological target: Gal(b1-3)GlcNAc(b1-2)Man(a1-3)[GlcNAc(b1-4)][Gal(b1-3)GlcNAc(b1-2)Man(a1-6)]Man(b1-4)GlcNAc(b1-4)GlcNAc
Summary of the method: as §1

[13] = biological target: Gal(b1-3)[GlcNAc(b1-6)]GalNAc
Summary of the method: as §1

[14] = biological target: Gal(b1-4)GlcNAc(b1-2)Man(a1-3)[Gal(b1-4)GlcNAc(b1-2)Man(a1-6)][GlcNAc(b1-4)]Man(b1-4)GlcNAc(b1-4)[Fuc(a1-6)]GlcNAc
Summary of the method: as §1

[15] = biological target: Gal(b1-4)GlcNAc(b1-2)Man(a1-3)[Man(a1-6)]Man(b1-4)GlcNAc(b1-4)GlcNAc
Summary of the method: as §1

[16] = biological target: Gal(b1-4)GlcNAc(b1-3)Gal(b1-4)GlcNAc(b1-2)Man(a1-3)[Gal(b1-4)GlcNAc(b1-3)Gal(b1-4)GlcNAc(b1-2)Man(a1-6)]Man(b1-4)GlcNAc(b1-4)GlcNAc
Summary of the method: as §1

[17] = biological target: Gal(b1-6)Gal
Summary of the method: as §1

[18] = biological target: Gal3S(b1-3)[Fuc(a1-4)]GlcNAc
Summary of the method: as §1

[19] = biological target: Gal3S(b1-4)[Fuc(a1-3)]GlcNAc
Summary of the method: as §1

[20] = biological target: Gal6S(b1-3)GlcNAc
Summary of the method: as §1

[21] = biological target: GalNAc4S6S(b1-4)GlcNAc
Summary of the method: as §1

[22] = biological target: GlcA(b1-6)Gal
Summary of the method: as §1

[23] = biological target: GlcNAc(a1-4)Gal(b1-4)GlcNAc
Summary of the method: as §1

[24] = biological target: GlcNAc(b1-2)Man(a1-3)[GlcNAc(b1-4)][GlcNAc(b1-2)Man(a1-6)]Man(b1-4)GlcNAc(b1-4)GlcNAc
Summary of the method: as §1

[25] = biological target: GlcNAc(b1-2)[GlcNAc(b1-4)]Man(a1-3)[GlcNAc(b1-2)Man(a1-6)]Man(b1-4)GlcNAc(b1-4)GlcNAc
Summary of the method: as §1

[26] = biological target: GlcNAc(b1-2)[GlcNAc(b1-4)]Man(a1-3)[GlcNAc(b1-4)][GlcNAc(b1-2)[GlcNAc(b1-6)]Man(a1-6)]Man(b1-4)GlcNAc(b1-4)GlcNAc
Summary of the method: as §1

[27] = biological target: GlcNAc(b1-3)Fuc
Summary of the method: as §1

[28] = biological target: GlcNAc(b1-3)Gal(b1-3)GalNAc
Summary of the method: as §1

[29] = biological target: GlcNAc(b1-3)Gal(b1-4)GlcNAc(b1-3)Gal(b1-4)GlcNAc(b1-2)Man(a1-3)[GlcNAc(b1-3)Gal(b1-4)GlcNAc(b1-3)Gal(b1-4)GlcNAc(b1-2)Man(a1-6)]Man(b1-4)GlcNAc(b1-4)GlcNAc
Summary of the method: as §1

[30] = biological target: GlcNAc(b1-3)Gal(b1-4)GlcNAc(b1-3)Gal(b1-4)GlcNAc(b1-2)[GlcNAc(b1-3)Gal(b1-4)GlcNAc(b1-3)Gal(b1-4)GlcNAc(b1-6)]Man(a1-6)[GlcNAc(b1-3)Gal(b1-4)GlcNAc(b1-3)Gal(b1-4)GlcNAc(b1-2)Man(a1-3)]Man(b1-4)GlcNAc(b1-4)[Fuc(a1-6)]GlcNAc
Summary of the method: as §1

[31] = biological target: GlcNAc(b1-4)GlcNAc(b1-4)GlcNAc(b1-4)GlcNAc(b1-4)GlcNAc
Summary of the method: as §1

[32] = biological target: GlcNAc(b1-6)Gal(b1-4)GlcNAc
Summary of the method: as §1

[33] = biological target: Man(a1-2)Man(a1-3)[Man(a1-6)]Man(a1-6)[Man(a1-2)Man(a1-3)]Man(b1-4)GlcNAc(b1-4)GlcNAc
Summary of the method: as §1

[34] = biological target: Neu5Ac(a2-3)Gal(b1-3)GalNAc(b1-4)[Neu5Ac(a2-8)Neu5Ac(a2-3)]Gal(b1-4)Glc
Summary of the method: as §1

[35] = biological target: Neu5Ac(a2-3)Gal(b1-3)GlcNAc(b1-2)Man(a1-3)[Neu5Ac(a2-3)Gal(b1-3)GlcNAc(b1-2)Man(a1-6)]Man(b1-4)GlcNAc(b1-4)GlcNAc
Summary of the method: as §1

[36] = biological target: Neu5Ac(a2-3)Gal(b1-4)GlcNAc(b1-2)Man(a1-3)[Neu5Ac(a2-3)Gal(b1-4)GlcNAc(b1-2)Man(a1-6)]Man(b1-4)GlcNAc(b1-4)GlcNAc
Summary of the method: as §1

[37] = biological target: Neu5Ac(a2-3)Gal(b1-4)GlcNAc(b1-3)Gal(b1-4)[Fuc(a1-3)]GlcNAc
Summary of the method: as §1

[38] = biological target: Neu5Ac(a2-3)Gal(b1-4)[Fuc(a1-3)]GlcNAc
Summary of the method: as §1

[39] = biological target: Neu5Ac(a2-3)Gal(b1-4)[Fuc(a1-3)]GlcNAc(b1-3)Gal
Summary of the method: as §1

[40] = biological target: Neu5Ac(a2-6)Gal(b1-4)GlcNAc(b1-2)Man(a1-3)[Neu5Ac(a2-6)Gal(b1-4)GlcNAc(b1-2)Man(a1-6)]Man(b1-4)GlcNAc(b1-4)[Fuc(a1-6)]GlcNAc
Summary of the method: as §1

[41] = biological target: Neu5Ac(a2-6)Gal(b1-4)GlcNAc(b1-2)[Neu5Ac(a2-6)Gal(b1-4)GlcNAc(b1-4)]Man(a1-3)[GlcNAc(b1-4)][Neu5Ac(a2-6)Gal(b1-4)GlcNAc(b1-4)Man(a1-6)]Man(b1-4)GlcNAc(b1-4)GlcNAc
Summary of the method: as §1

[42] = biological target: Neu5Ac(a2-6)GlcNAc(b1-4)GlcNAc
Summary of the method: as §1

[43] = biological target: Neu5Ac(a2-8)Neu5Ac(a2-3)[GalNAc(b1-4)]Gal(b1-4)Glc
Summary of the method: as §1

[44] = biological target: Neu5Ac(a2-8)Neu5Gc(a2-3)Gal(b1-4)GlcNAc
Summary of the method: as §1

[45] = biological target: Neu5Ac9Ac(a2-6)Gal(b1-4)GlcNAc
Summary of the method: as §1

[46] = biological target: Neu5Gc(a2-3)Gal(b1-4)GlcNAc
Summary of the method: as §1

[47] = biological target: Neu5Gc(b2-6)Gal(b1-4)GlcNAc
Summary of the method: as §1

B1: SAOUHSC 02783 (Staphylococcus aureus), Q5HD69 (protein)
chain: MIHSKKLTLGICLVLLIILIVGYVIMTKTNGRNAQIKDTFNQTLKLYPTKNLDDFYDKEGFRDQEFKKGDKGTWIVNSEMVIEPKGKDMETRGMVLYINRNTRTTKGYYFISEMTDDSNGRPKDDEKRYPVKMEHNKIIPTKPLPNDKLKKEIENFKFFVQYGNFKDINDYKDGDISYNPNVPSYSAKYQLNNDDYNVQQLRKRYDIPTKQAPKLLLKGDGDLKGSSVGSRSLEFTFVENKEENIYFTDSVQYTPSEDTRYESN
B1 was tested. Which “glycan array binding signal (z-score)” value [1] did it give?
Its value is 2.61.

What about the “glycan array binding signal (z-score)” value [2] of the same binder?
Its value is -0.248.

What about the “glycan array binding signal (z-score)” value [3] of the same binder?
Its value is 0.108.

What about the “glycan array binding signal (z-score)” value [4] of the same binder?
Its value is 4.52.

What about the “glycan array binding signal (z-score)” value [5] of the same binder?
The value was -0.71.

What about the “glycan array binding signal (z-score)” value [6] of the same binder?
The value was 0.515.

What about the “glycan array binding signal (z-score)” value [7] of the same binder?
Its value is -1.39.

What about the “glycan array binding signal (z-score)” value [8] of the same binder?
Its value is -0.596.

And the “glycan array binding signal (z-score)” value [9]?
The value was -1.73.

And the “glycan array binding signal (z-score)” value [10]?
The value was -0.932.

What about the “glycan array binding signal (z-score)” value [11] of the same binder?
The value was 0.236.

What about the “glycan array binding signal (z-score)” value [12] of the same binder?
The value was 3.09.

And the “glycan array binding signal (z-score)” value [13]?
The value was -0.308.

What about the “glycan array binding signal (z-score)” value [14] of the same binder?
The value was -0.077.

What about the “glycan array binding signal (z-score)” value [15] of the same binder?
Its value is 5.18.

And the “glycan array binding signal (z-score)” value [16]?
Its value is 2.58.

And the “glycan array binding signal (z-score)” value [17]?
Its value is 0.805.

And the “glycan array binding signal (z-score)” value [18]?
The value was -0.32.

What about the “glycan array binding signal (z-score)” value [19] of the same binder?
Its value is -0.324.

And the “glycan array binding signal (z-score)” value [20]?
The value was -0.599.

What about the “glycan array binding signal (z-score)” value [21] of the same binder?
The value was -0.245.

And the “glycan array binding signal (z-score)” value [22]?
Its value is 2.83.

What about the “glycan array binding signal (z-score)” value [23] of the same binder?
The value was -0.454.

What about the “glycan array binding signal (z-score)” value [24] of the same binder?
The value was -0.821.

What about the “glycan array binding signal (z-score)” value [25] of the same binder?
The value was 1.11.

What about the “glycan array binding signal (z-score)” value [26] of the same binder?
The value was -0.289.

And the “glycan array binding signal (z-score)” value [27]?
Its value is -0.235.

And the “glycan array binding signal (z-score)” value [28]?
The value was -0.447.

And the “glycan array binding signal (z-score)” value [29]?
Its value is 2.6.

What about the “glycan array binding signal (z-score)” value [30] of the same binder?
Its value is 2.84.

And the “glycan array binding signal (z-score)” value [31]?
Its value is -0.476.

What about the “glycan array binding signal (z-score)” value [32] of the same binder?
The value was 0.133.

What about the “glycan array binding signal (z-score)” value [33] of the same binder?
The value was 0.494.

And the “glycan array binding signal (z-score)” value [34]?
The value was -0.869.

What about the “glycan array binding signal (z-score)” value [35] of the same binder?
The value was 6.23.

What about the “glycan array binding signal (z-score)” value [36] of the same binder?
Its value is 0.306.

What about the “glycan array binding signal (z-score)” value [37] of the same binder?
Its value is -0.998.

And the “glycan array binding signal (z-score)” value [38]?
Its value is -1.44.

And the “glycan array binding signal (z-score)” value [39]?
Its value is -0.162.

And the “glycan array binding signal (z-score)” value [40]?
Its value is 2.81.

What about the “glycan array binding signal (z-score)” value [41] of the same binder?
Its value is 0.093.

And the “glycan array binding signal (z-score)” value [42]?
The value was 1.36.

And the “glycan array binding signal (z-score)” value [43]?
Its value is -0.759.

What about the “glycan array binding signal (z-score)” value [44] of the same binder?
Its value is -1.02.

What about the “glycan array binding signal (z-score)” value [45] of the same binder?
Its value is 1.65.

What about the “glycan array binding signal (z-score)” value [46] of the same binder?
Its value is 3.09.

What about the “glycan array binding signal (z-score)” value [47] of the same binder?
The value was -0.76.

— the supplement of paper PMC8728848
